What all share (assay): protein binding microarray; high values mean tight binding
Details in all cases: dsDNA, one strand shown

Experiment [1] addresses RELARELA (p65 homodimer) (Homo sapiens, UniProt Q04206 1-307).
The target of experiment [2] is p50p50 homodimer (Homo sapiens, UniProt P19838 7-356).
Experiment [3] addresses T1, p52p52 homodimer (Homo sapiens, UniProt Q00653 4-332).
T1 sequence: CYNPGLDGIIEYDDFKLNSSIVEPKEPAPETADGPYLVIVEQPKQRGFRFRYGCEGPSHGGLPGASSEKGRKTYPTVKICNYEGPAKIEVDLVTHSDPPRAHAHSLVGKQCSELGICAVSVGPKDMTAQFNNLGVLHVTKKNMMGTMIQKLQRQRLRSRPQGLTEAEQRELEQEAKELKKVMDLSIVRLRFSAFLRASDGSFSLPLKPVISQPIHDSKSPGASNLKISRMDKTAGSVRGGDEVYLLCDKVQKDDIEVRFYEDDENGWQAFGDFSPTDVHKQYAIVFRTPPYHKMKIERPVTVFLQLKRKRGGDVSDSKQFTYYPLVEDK

Experiment [4] addresses RELA (p65) subunit of heterodimer;p50 subunit (Homo sapiens;Homo sapiens, UniProt Q04206;P19838 1-307;7-356).
The target in experiment [5] is RELA (p65) subunit of heterodimer;p52 subunit (Homo sapiens;Homo sapiens, UniProt Q04206;Q00653 1-307;4-332).
The target in experiment [6] is RELB subunit;p50 subunit (Homo sapiens;Homo sapiens, UniProt Q01201;P19838 120-401;7-356).
Experiment [7] addresses T2, RELB subunit;p52 subunit (Homo sapiens;Homo sapiens, UniProt Q01201;Q00653 120-401;4-332).
T2 sequence 1: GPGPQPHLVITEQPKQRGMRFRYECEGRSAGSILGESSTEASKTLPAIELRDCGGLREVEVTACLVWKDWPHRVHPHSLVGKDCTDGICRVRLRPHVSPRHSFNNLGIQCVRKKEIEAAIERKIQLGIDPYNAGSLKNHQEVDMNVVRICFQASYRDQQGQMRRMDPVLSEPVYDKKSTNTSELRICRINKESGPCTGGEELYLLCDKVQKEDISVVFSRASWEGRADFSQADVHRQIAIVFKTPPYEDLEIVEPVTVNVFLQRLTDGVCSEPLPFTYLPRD
T2 sequence 2: T1 sequence

For experiment [8], the target named is C-Rel subunit;p50 subunit (Homo sapiens;Homo sapiens, UniProt Q04864;P19838 1-285;7-356).
The target in experiment [9] is T3, C-Rel subunit;p52 subunit (Homo sapiens;Homo sapiens, UniProt Q04864;Q00653 1-285;4-332).
T3 sequence 1: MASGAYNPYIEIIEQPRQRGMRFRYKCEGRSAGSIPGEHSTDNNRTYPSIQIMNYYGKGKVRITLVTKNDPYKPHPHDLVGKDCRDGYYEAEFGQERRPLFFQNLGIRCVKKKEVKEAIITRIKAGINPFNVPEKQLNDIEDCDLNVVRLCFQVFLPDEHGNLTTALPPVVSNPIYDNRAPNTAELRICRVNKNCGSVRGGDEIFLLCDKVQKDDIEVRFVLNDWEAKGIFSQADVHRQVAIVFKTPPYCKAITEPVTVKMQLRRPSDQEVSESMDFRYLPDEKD
T3 sequence 2: T1 sequence

Chain of p50p50 homodimer (P19838 7-356): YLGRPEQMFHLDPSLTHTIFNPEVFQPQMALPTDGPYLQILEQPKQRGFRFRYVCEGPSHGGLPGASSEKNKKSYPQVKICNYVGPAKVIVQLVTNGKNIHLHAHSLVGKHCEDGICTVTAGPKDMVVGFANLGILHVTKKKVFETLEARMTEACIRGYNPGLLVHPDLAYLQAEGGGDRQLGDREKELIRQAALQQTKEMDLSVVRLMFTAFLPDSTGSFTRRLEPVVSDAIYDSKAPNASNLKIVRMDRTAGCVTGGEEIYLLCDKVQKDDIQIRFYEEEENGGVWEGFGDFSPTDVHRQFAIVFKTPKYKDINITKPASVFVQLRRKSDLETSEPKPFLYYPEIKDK
Chain of RELARELA (p65 homodimer) (Q04206 1-307): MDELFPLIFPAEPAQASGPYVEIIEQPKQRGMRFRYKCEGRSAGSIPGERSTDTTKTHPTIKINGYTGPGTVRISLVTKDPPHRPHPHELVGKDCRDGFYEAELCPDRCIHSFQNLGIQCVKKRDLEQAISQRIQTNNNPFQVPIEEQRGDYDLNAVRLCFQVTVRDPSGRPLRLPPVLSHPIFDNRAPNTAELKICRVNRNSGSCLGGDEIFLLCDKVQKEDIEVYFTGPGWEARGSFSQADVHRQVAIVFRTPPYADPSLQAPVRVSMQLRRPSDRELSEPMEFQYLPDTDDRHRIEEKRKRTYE
Chain of RELA (p65) subunit of heterodimer;p50 subunit (Q04206 1-307, chain 1 of 2): as the sequence (Q04206 1-307) above
Chain of RELA (p65) subunit of heterodimer;p50 subunit (P19838 7-356, chain 2 of 2): as the sequence (P19838 7-356) above

In the case of AAGGTGTCCCT, the binding signal in experiment [1] was -0.0449 z-score; in experiment [2], 0.811 z-score; in experiment [3], 0.895 z-score; in experiment [4], 0.784 z-score; in experiment [5] it was 0.967 z-score; in experiment [6], 1.01 z-score. For the same sequence, the binding signal was 1.5 z-score in [7], 0.63 z-score in experiment [8] and 0.562 z-score in experiment [9].

CAGGGGACCCT: the binding signal in experiment [1] was -0.887 z-score; in [2], 0.487 z-score; in [3] it was 0.583 z-score; in experiment [4], 0.0452 z-score; in experiment [5], 0.384 z-score; in experiment [6], 0.29 z-score. In addition, the binding signal was 0.53 z-score in experiment [7], -0.293 z-score in experiment [8] and -0.0494 z-score in experiment [9].

For GGAGTCACCCT, the binding signal in experiment [1] was -0.674 z-score; in experiment [2] it was -0.676 z-score; in experiment [3], -0.345 z-score; in [4], -0.224 z-score; in experiment [5] it was -0.5 z-score; in experiment [6], -0.378 z-score. Besides, the binding signal is -0.661 z-score in experiment [7], -0.396 z-score in [8] and -0.585 z-score in experiment [9].

As to GGAGTCCTCCC, the binding signal in experiment [1] was -0.114 z-score; in experiment [2] it was -0.916 z-score; in experiment [3] it was -0.266 z-score; in [4], -0.571 z-score; in [5], -0.463 z-score; in experiment [6], -0.55 z-score. The binding signal in experiment [7] is -0.535 z-score; in experiment [8], -0.207 z-score; in experiment [9], -0.576 z-score.

Turning to CGAGGTGCCCT, the binding signal in experiment [1] was -0.746 z-score; in experiment [2], -1.52 z-score; in experiment [3], -0.61 z-score; in [4], -0.798 z-score; in experiment [5] it was -0.84 z-score; in [6], -0.973 z-score. The values for the binding signal in [7], in experiment [8] and in experiment [9] were -0.87 z-score, -1.16 z-score and -0.789 z-score, respectively.

Turning to CAGTTACCCCC, the binding signal turned out to be 0.379 z-score in experiment [1]; 1.11 z-score in experiment [2]; 0.638 z-score in experiment [3]; 0.953 z-score in experiment [4]; 0.838 z-score in experiment [5]; 1.01 z-score in experiment [6]. The values for the binding signal in experiment [7], in experiment [8] and in experiment [9] were 1.4 z-score, 1.01 z-score and 0.788 z-score, respectively.

On to CAAGGAGCCCC, for which the binding signal in experiment [1] is -0.885 z-score; in [2], 0.241 z-score; in experiment [3], -0.0311 z-score; in experiment [4], -0.1 z-score; in [5], -0.176 z-score; in [6], 0.0779 z-score. Moreover, the figures for the binding signal in [7], in experiment [8] and in experiment [9] were 0.0984 z-score, 0.121 z-score and -0.176 z-score, respectively.

As for GGATTCCCCCT, the binding signal was 2.01 z-score in experiment [1]; 1.46 z-score in experiment [2]; 2.93 z-score in [3]; 2.64 z-score in experiment [4]; 2.73 z-score in experiment [5]; 2.83 z-score in experiment [6]. The binding signal in experiment [7] worked out at 2.57 z-score; in [8], 2.03 z-score; in [9], 2.78 z-score.

GAGAATGTCCT: the binding signal in experiment [1] is 0.673 z-score; in experiment [2] it was -1.23 z-score; in experiment [3] it was -0.437 z-score; in experiment [4], -0.682 z-score; in experiment [5], -0.739 z-score; in experiment [6] it was -1.01 z-score. Moreover, the binding signal in [7] is -0.926 z-score; in experiment [8], -0.737 z-score; in [9], -0.678 z-score.

For AGAGATCCCCC, the binding signal in [1] is -0.101 z-score; in experiment [2], 1.31 z-score; in experiment [3], 1.28 z-score; in [4] it was 2.02 z-score; in [5], 1.56 z-score; in experiment [6] it was 1.82 z-score. The binding signal in experiment [7] came to 1.98 z-score; in experiment [8], 1.37 z-score; in [9], 1.47 z-score.

In the case of AGGATAATCCC, the binding signal in experiment [1] is 1.11 z-score; in [2], -0.039 z-score; in [3], 0.47 z-score; in experiment [4], 0.562 z-score; in [5], 0.416 z-score; in experiment [6] it was -0.113 z-score. Besides, the binding signal was 0.0769 z-score in [7], 0.307 z-score in experiment [8] and 0.396 z-score in experiment [9].

With GGAGTCTCCCC, the binding signal in [1] worked out at 1.17 z-score; in experiment [2], 0.531 z-score; in experiment [3] it was 0.409 z-score; in [4] it was 1.27 z-score; in [5], 0.997 z-score; in experiment [6], 0.547 z-score. In addition, the binding signal in [7] stood at 0.514 z-score; in experiment [8] it was 0.822 z-score; in [9] it was 0.954 z-score.

As for GGGGTCTCCCT, the binding signal in experiment [1] was determined as 0.447 z-score; in experiment [2], 0.727 z-score; in experiment [3], 1.4 z-score; in experiment [4], 1.01 z-score; in experiment [5] it was 1.15 z-score; in [6], 0.85 z-score. For the same sequence, the binding signal in [7] was 1.05 z-score; in experiment [8] it was 0.709 z-score; in experiment [9] it was 1.16 z-score.

Regarding GAAGAAATCCC, the binding signal in [1] came out at 1.23 z-score; in experiment [2] it was 0.872 z-score; in [3], 0.93 z-score; in experiment [4] it was 0.96 z-score; in experiment [5] it was 0.759 z-score; in experiment [6], 0.876 z-score. For the same sequence, the values for the binding signal in experiment [7], in experiment [8] and in [9] were 0.618 z-score, 0.892 z-score and 0.641 z-score, respectively.

On to GGGGGTGCCCC, for which the binding signal turned out to be 1.45 z-score in experiment [1]; 0.814 z-score in [2]; 3.15 z-score in experiment [3]; 2.21 z-score in experiment [4]; 2.88 z-score in experiment [5]; 2.52 z-score in experiment [6]. In addition, the binding signal in experiment [7] stood at 2.27 z-score; in [8], 1.67 z-score; in experiment [9], 2.5 z-score.
